The panel holds about 83,000 compounds, 20% with a hit somewhere; the sample as a whole holds those more often.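 Interpretation: 100, growth as untreated; towards 0, rising growth inhibition; 0, no net growth; 0 to -100, cell death. Compounds scoring below 10 were considered active.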 Values without a mark were called inactive. The source made the active and inactive calls.
Experiments:
Experiment in all cases: NCI-60 one-dose screen, 48 h (100 = growth as untreated, 0 = no growth, -100 = all killed)
Settings in all cases: 10 µM unless noted
[1] = test system: HCT-15 colon
[2] = test system: HT29 colon
[3] = test system: SNB-75 CNS
[4] = test system: SNB-19 CNS
[5] = test system: U251 CNS
[6] = test system: PC-3 prostate
[7] = test system: SK-MEL-5 melanoma
[8] = test system: UACC-62 melanoma
[9] = test system: LOX IMVI melanoma
[10] = test system: SK-MEL-28 melanoma
[11] = test system: SK-MEL-2 melanoma
[12] = test system: EKVX NSCLC
[13] = test system: SN12C renal
[14] = test system: UO-31 renal
[15] = test system: TK-10 renal
[16] = test system: ACHN renal
[17] = test system: CAKI-1 renal
[18] = test system: A498 renal
[19] = test system: CCRF-CEM leukemia
[20] = test system: MOLT-4 leukemia

Row | SMILES | growth [1] | growth [2] | growth [3] | growth [4] | growth [5] | growth [6] | growth [7] | growth [8] | growth [9] | growth [10] | growth [11] | growth [12] | growth [13] | growth [14] | growth [15] | growth [16] | growth [17] | growth [18] | growth [19] | growth [20]
1 | Cc1cccc(/C=N/n2c(-c3ccc(Cl)cc3)nc3c(Br)cc(Br)cc3c2=O)c1 | 70.5% | 67.9% | 45.9% | 62% | 43% | 21.4% | 38.5% | 35.5% | 52.6% | 60.7% | 72.5% | 52.3% | 47.9% | 41.8% | 26.8% | 13.5% | 31.2% | 99.6% | 75.6% | 55.4%
2 | CC(C)(C)[Si](C)(C)OC1[C@@H](O[Si](C)(C)C(C)(C)C)[C@@H](CNC(=O)NC(=O)NC(=O)CI)O[C@H]1n1cnc2c(NC(=O)Nc3ccccc3)ncnc21 (stereo not given in full) | 83.1% | -39.8% (active) | 68.1% | 103% | 32.5% | 14.7% | 102% | 75.4% | -80.7% (active) | 125% | 92.8% | 56.5% | 84.1% | -89.2% (active) | 46.6% | -22.7% (active) | 47.8% | 73.8% | -38.5% (active) | 29.6%
3 | CCN(CC)c1ccc(/C=N/N=C(N)N)cc1 | 41.2% | 9.78% (active) | 40.2% | 73.6% | 46.9% | 30.7% | 40.2% | 48.4% | 55.5% | 61.7% | 49.1% | 76.5% | 67.3% | 51.4% | 63.4% | 43.6% | 45.1% | 43.9% | 36% | 49.1%
4 | O=C1C=CN2C(=O)CC=CC2[C@@H]1O (stereo not given in full) | 138% | 110% | 94.1% | 130% | 120% | 94.9% | 109% | 115% | 100% | 110% | 113% | 121% | 106% | 78.2% | 118% | 109% | 109% | 108% | 96.3% | 109%
5 | O=C1Nc2ccc(Br)cc2/C1=N/c1nc(-c2ccccc2)cs1 | 94.9% | 91.7% | 79% | 96.2% | 92.9% | 62.3% | 77.5% | 80.5% | 92% | 95% | 88% | 66.8% | 96% | 63.9% | 109% | 94.8% | 70.7% | 78.9% | 101% | 59.2%
6 | CCN(CC)CCNC(=O)C(F)(F)C(F)(F)C(F)(F)F | 100% | 115% | 97.2% | 116% | 104% | 96% | 105% | 107% | 104% | 115% | 106% | 102% | 108% | 89.9% | 108% | 101% | 94.6% | 102% | 100% | 109%
7 | O=C(CCl)Nc1cc(O)c2c(c1)C(=O)c1cccc(O)c1C2=O | -82.2% (active) | -88% (active) | 7.38% (active) | -36.5% (active) | -96.2% (active) | -63.6% (active) | -95% (active) | -67.3% (active) | -68.2% (active) | 2.89% (active) | -49.4% (active) | 5% (active) | -43.1% (active) | -87% (active) | -87.3% (active) | -91.2% (active) | -94% (active) | -0.734% (active) | -45% (active) | -56.3% (active)
8 | Nc1ncnc2c1N=C(c1ccc3c(c1)OCO3)CC(c1ccc(Cl)cc1)N2 (stereo not given) | 63.6% | 69.8% | 48.5% | 67.8% | 74% | 62.6% | 78% | 60.3% | 76.2% | 88.5% | 58.1% | 71.1% | 93.3% | 55.8% | 99.7% | 77.8% | 74% | 87% | -33.1% (active) | 69.4%
9 | COc1cc2c(=O)n(CCCN(C)C)c3c4cc[nH]c4ncc3c2cc1OC | 54.7% | 16.2% | 47.9% | 36.6% | 35.1% | 32.8% | 80.9% | 54.5% | 25.3% | 89.9% | 71.5% | 51.1% | 33.9% | 34.1% | 53.7% | 26.6% | 84.5% | 18.8% | 34.5% | -6.64% (active)
10 | CCN1C(=O)N(CC)C2C1NC(=O)N2/N=C/C=C/c1ccccc1 (stereo not given) | 26.9% | 14.6% | 30.8% | 47.3% | 38.8% | 34.6% | 18% | 20.6% | 32.9% | 53.2% | 34.3% | 53.8% | 61.3% | 57.6% | 69.3% | 48.1% | 47.2% | 25.2% | 19.1% | 43.7%
11 | NC(N)=NC1CCCCC1 | 103% | 97.1% | 107% | 104% | 89.9% | 89.8% | 107% | 99.6% | 91.6% | 109% | 101% | 93% | 103% | 84.7% | 84.1% | 103% | 93.9% | 98.1% | 90.3% | 92.5%
12 | Nc1c(C(=O)Nc2ccccc2)sc2nc3c(cc12)C(=O)CCC3 | 27.2% | 4.34% (active) | 12.4% | 36.1% | 25.7% | 21.6% | 25.7% | 44.1% | 51.2% | 58.7% | 38.7% | 84.6% | 59.8% | 71.1% | 63.6% | 49.7% | 54.7% | 37.3% | 16.8% | 43.4%
13 | CCCCc1nc(Cl)c(C2CC(c3ccc(S(N)(=O)=O)cc3)=NN2c2cc(Cl)cc(Cl)c2)[nH]1 (stereo not given) | 45.7% | 23.3% | 62.2% | 36.4% | 23.5% | 36.4% | 57.9% | 38.8% | -6.25% (active) | 55.2% | 47.2% | 51.3% | 48.6% | 58.3% | 84.6% | 59.7% | 40.5% | 81.7% | 26.2% | 12.3%
14 | c1cc2c(cc1-c1cnc3nonc3n1)OCO2 | 57.1% | 109% | 96.8% | 92.6% | 94.2% | 56.8% | 91.2% | 66% | 84.9% | 104% | 115% | 93.4% | 103% | 87.9% | 105% | 73.3% | 84.4% | 86.9% | 46% | 80.3%
15 | COc1ccc(C(=O)OC2C(OC3C(O)COC(O[C@H]4C[C@H]5[C@@H]6CC=C7C[C@@H](O)CC[C@]7(C)[C@H]6CC[C@]5(C)[C@H]4[C@H](C)C(=O)CCC(C)C)C3OC(=O)C(C)C)OCC(O)C2O)cc1 (stereo not given in full) | -8.16% (active) | 12.1% | 21.4% | 27.8% | 2.54% (active) | 2.36% (active) | -36.3% (active) | -35.6% (active) | -17.5% (active) | -49.6% (active) | -37.2% (active) | 30.2% | 57.3% | -15.2% (active) | 8.54% (active) | 36.6% | 3.21% (active) | -61.2% (active) | -21.8% (active) | -34.8% (active)
